The panel holds about 79,000 compounds, 15% with a hit somewhere; the sample as a whole holds those more often. A number with no mark means an inactive call. Active and inactive are the calls of the source. Cut-off read from the data, not from the text of the source: active = growth inhibition above about 70%; inactive = the rest.
Assays:
[1] = NCI Yeast Anticancer Drug Screen. Data for the rad50 strain (AID 155);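 note: 0% = growth of vehicle-only cultures of the same strain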; conditions: S. cerevisiae rad50 strain growth inhibition; at 50.0 µM; stronger effect = higher value
Outline: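 A DNA repair-deficient yeast mutant serves as the test organism; compound-induced growth inhibition is calculated against vehicle-treated cells.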

[2] = NCI Yeast Anticancer Drug Screen. Data for the mec2-1 strain (AID 157); conditions: S. cerevisiae mec2-1 strain, at 50.0 µM, stronger effect = higher value
Outline: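 Cells of the genetically defined mec2-1 yeast strain are incubated with test compound. Inhibition of growth is calculated against vehicle-treated controls.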

[3] = NCI Yeast Anticancer Drug Screen. Data for the sgs1 mgt1 strain (AID 161);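 note: 0% = growth of cultures given vehicle only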; conditions: S. cerevisiae sgs1 mgt1 strain, at 50.0 µM, stronger effect = higher value
Outline: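 Read-out: growth inhibition vs vehicle controls. Cells: mutant yeast strain deficient in DNA damage repair.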

[4] = NCI Yeast Anticancer Drug Screen. Data for the cln2 rad14 strain (AID 165);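 note: 0% = growth equal to vehicle treated cultures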; conditions: S. cerevisiae cln2 rad14 strain, at 50.0 µM, stronger effect = higher value
Outline: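 The screen exposed genetically defined yeast (cln2 rad14) to test compounds and scored growth inhibition relative to vehicle-treated controls.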

[5] = NCI Yeast Anticancer Drug Screen. Data for the bub3 strain (AID 167); conditions: S. cerevisiae bub3 mutant strain, at 50.0 µM, stronger effect = higher value
Outline: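 Inhibition values come from growth of compound-treated mutant yeast normalised to vehicle-treated controls.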

[6] = NCI Yeast Anticancer Drug Screen. Data for the mlh1 rad18 strain (AID 175); conditions: S. cerevisiae mlh1 rad18 strain growth inhibition; at 50.0 µM; stronger effect = higher value
Outline: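 Compound-treated yeast growth, normalised to vehicle controls. Strain bears defined DNA repair mutations.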

SMILES | growth inhibition [1] [%] | growth inhibition [2] | growth inhibition [3] | growth inhibition [4] [%] | growth inhibition [5] | growth inhibition [6] [%]
CCC(=O)Oc1ccc[nH]c1=O | 1.8 | 21.2% | 4.95% | 24.6 | 9.95% | 14.2
COc1cc(C2NC(=O)C(C)(C)O2)cc(OC)c1OC (stereo unspecified) | -2.05 | -9.85% | -8.75% | -17.8 | 4.8% | -37
Cc1ccc(/C=N/NC(=O)c2ccccc2NC(=O)c2ccccc2)cc1 | 57.4 | 80.6% (active) | 85.4% (active) | 62 | 70.8% (active) | 69.8
CCOc1ccc(NC(=O)CCc2nnc(SC)o2)cc1 | 20.5 | -17.2% | -4.75% | -16.4 | 29.1% | 23.2
CC(C)OC(=O)Oc1ccc(Cl)cc1 | 6.05 | -13.1% | 7.4% | -46.1 | -11.8% | 9.8
CCc1cccc2[nH]c3cc([N+](=O)[O-])ccc3c12 | 12 | -13.8% | 2.5% | -22.8 | -0.4% | 15.7
O=C1C2=C(Nc3cc(Cl)ccc3N2)OC1c1ccc(C2OC3=C(Nc4ccc(Cl)cc4N3)C2=O)cc1 (stereo unspecified) | -20.1 | 11.2% | -7.05% | -33.5 | -7.3% | 17.8
COC(=O)CCC(=O)CC(=O)C1=NS(=O)(=O)c2nc(S(N)(=O)=O)c(Cl)cc2N1 | -5.3 | 6.7% | -14.8% | -24.6 | -16.1% | -1.35
Cc1ccc(S(=O)(=O)N/N=C2\C3CC4CC(C3)C2C4)cc1 (stereo unspecified) | -21 | -24.1% | -12.9% | -6.5 | -6.25% | -15.2
O=NN(CCCl)C(=O)/N=N/C(=O)N(CCCl)N=O | 6.25 | -38.9% | -20.4% | 15.2 | -3.85% | 20
Cc1oc(C)c2c(N=Nc3ccc([N+](=O)[O-])cc3[N+](=O)[O-])c3ccccc3c(O)c12 | 25 | 25.1% | 11.4% | -27.6 | 37.5% | 49.6
Cc1cccc(C)c1N=Nc1sc(N)nc1C | 20.4 | 10.6% | 6.65% | -29.9 | -9.65% | 22.9
NC(CCOCCP(=O)(O)CCOCCC(N)C(=O)O)C(=O)O (stereo unspecified) | -42 | -20.8% | -27.1% | -4.5 | -8.95% | -8.75
CN1C(C(=O)Nc2nccs2)=C(O)c2ccccc2S1(=O)=O | 2.15 | 7.35% | 19.9% | -11.2 | 7.05% | 21.6
COc1ccc(/C=N/NC=O)cc1OC | 7.35 | 6.5% | 1.2% | 1.45 | -12.5% | -2.85
CC(C)(S(=O)(=O)Oc1ccccc1)S(=O)(=O)Oc1ccccc1 | 1.6 | 9.95% | -15.4% | -16.9 | 49.8% | 16.6
O=C(O)CC(Cc1ccccc1)C(=O)O (stereo unspecified) | 1 | -3.45% | -26.1% | -17.8 | -31.9% | 2.05
Nc1ccn(C2CC3OCC3O2)c(=O)n1 (stereo unspecified) | -13.2 | 24.9% | -1.25% | -5.7 | 0.95% | 0.65
Cc1nc(=O)n2c(c1C(=O)Nc1ccc(Cl)cc1)NCC2 | 3.75 | -3.35% | 0.1% | -37.9 | 2.35% | 14.8
O=C1CS/C1=C/c1ccccc1 | 11.4 | -2.95% | -15.2% | -68.7 | -7.85% | -5.15
Nc1cnc(Nc2cccc3ccccc23)o1 | -26.3 | -35.3% | -14.1% | 0.35 | 8.85% | -15.7

SMILES | growth inhibition [1] [%] | growth inhibition [2] | growth inhibition [3] | growth inhibition [4] [%] | growth inhibition [5] | growth inhibition [6] [%]
CCC(C)(C)C(O)c1ccc2c(c1)OCO2 (stereo unspecified) | -0.2 | -13.2% | 4.1% | -7.65 | 1.3% | -28.5
OC(Cc1ccccn1)c1ccccc1 (stereo unspecified) | 33.4 | 13.1% | 21.4% | 22.6 | 9.35% | 32.1
O=C(NCCNCCCNC(=O)c1cc(-c2ccccc2)nc2ccccc12)c1cccc(O)c1O | 8.4 | 22.6% | 33.1% | 22.6 | 49.5% | 44.2
CCN1C(=NCCO)NS(=O)(=O)c2ccccc21 | -17.2 | 3.4% | -25.4% | -1.95 | -24.6% | 0.35
CC(=O)OC1OC(COC(c2ccccc2)(c2ccccc2)c2ccccc2)C(OCc2ccccc2)C(OCc2ccccc2)C1OC(C)=O (stereo unspecified) | -14.3 | -18.1% | -21.1% | 13.3 | 0.45% | 1.65
COC(=O)c1ccc(C=O)[nH]1 | 8 | -22.1% | 0.55% | -10.5 | 4.7% | 7.25
O=C(NC1C2CC3CC(C2)CC1C3)c1ccncn1 (stereo unspecified) | 25.1 | 4.75% | 17.8% | 38 | 13.2% | 26.2
O=c1cc([O-])[n+](C2OC(CO)C(O)C2O)c2sccn12 (stereo unspecified) | 10.2 | 9.2% | 16.6% | -0.5 | -2.55% | -2.8
CC(=O)n1ccc(=O)[nH]c1=O | 8.9 | 0.2% | 0.45% | -38.8 | -11.9% | 16.4
CC(C)NCCN | 17.4 | 0.3% | 18.8% | 11.3 | 12.7% | 23.4
CCCCCCCCO[Si](OCCCCCCCC)(OCCCCCCCC)OCCCCCCCC | -24.6 | -26.3% | -16.8% | 6.9 | -15.2% | -20.9
O=COC1CC2CC1c1ccccc12 (stereo unspecified) | 4.8 | -9.7% | -1.7% | -7.8 | -3.85% | 6.8
O=S(=O)(O)c1ccc(N=Nc2c(O)cc(O)cc2O)cc1 | -21.9 | -6.8% | -6.95% | 17.2 | 31.8% | -18.4
C(#CC(Sc1ccccc1)=C(Sc1ccccc1)Sc1ccccc1)Sc1ccccc1 | 3.1 | 2.15% | -21.9% | -32.3 | 5.6% | -6.25
O=C(Nc1cc(Cl)c(Cl)cc1Cl)N1CCOCC1 | 0.15 | -30.7% | -11.2% | 5.25 | -6.1% | -5.15
CC(SC(=S)N1CCOCC1)C(=O)O (stereo unspecified) | 2.65 | -6.8% | -1.6% | -4.8 | -6.05% | -7.6
Cc1ccc(S(=O)(=O)/C(C#N)=C\N2CC(=O)NC2=S)cc1 | -20.1 | -21.1% | -23.2% | -10.3 | -13.9% | -25.6
Clc1ccc(N=Cc2ccccc2Cl)cc1 | 34.8 | 16.1% | 25.2% | -13.7 | 42% | 19.7
O=C(Nc1ccc(Cl)c(Cl)c1)C(=O)Nn1c(=S)[nH]c2ccccc2c1=O | -4.05 | -16.4% | 2.8% | -1.5 | -0.8% | 0.65
S=C(Cc1cccc2ccccc12)N1CCN(c2ccc(Cl)cc2)CC1 | -17 | -2.3% | -16% | -7.9 | -9.95% | -0.55

Reference: PubChem BioAssay (NCI)
